SMILES strings stand for the structures. In all, about 98,000 compounds went through this assay and about 880 (0.9%) were called active. Cut-off read from the data, not from the text of the source: active = inhibition above about 30%; inactive = the rest. Many of the other results were omitted from the sample, so actives are more common in it than they were.

A short description of this test: phenotypic screen on post-Golgi transport, primary screen (AID 739).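 Note: yeast cells grown in 1536-well plates; yeast grown about 18 h at 30C before absorbance read.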 Particulars: post-Golgi transport phenotypic cell assay; at 10 µM; active compounds read high.
`O=S(=O)(c1cnccc1N1CCN(/N=C/c2ccc(Br)cc2)CC1)N1CCCCC1`: the inhibition (in general, the drop in the measured response relative to a control, in per cent) was 49.6% (active).

Take `COc1ccc(/C=C2/S/C(=N/N=C3\CC4CCC3(C)C4(C)C)NC2=O)cc1` (centres undefined): the inhibition was -0.32% (inactive).

Consider `COc1cc(SC)ccc1C(=O)NCCOc1ccccc1Cl`, for which the inhibition is 4.48% (inactive). The figure for `Cc1cc(C)cc(OCC(=O)Nc2nc3ccc([N+](=O)[O-])cc3s2)c1` is -4.35% (inactive); for `Cn1nc([N+](=O)[O-])nc1Sc1ccc(C(C)(C)C)cc1` it is 0.31% (inactive); for `O=C(CCS(=O)(=O)c1cccc2nsnc12)N1CCN(c2ccccc2F)CC1` it is 6.04% (inactive).

As for `Cc1cccc(NC(=O)CSc2nnc(-c3ccco3)o2)c1`, the inhibition is -0.81% (inactive). Then `COc1cc(OC)c(NC(=O)c2ccc(Br)o2)cc1Cl`, with 6.31% (inactive); and `COc1ccc2c(Cl)c(C(=O)NCc3ccco3)sc2c1`, with -10.7% (inactive).

As to `CCc1nn(-c2cc(Oc3cccc4ccccc34)nc(-c3ccccc3)n2)c(N)c1C#N`, the inhibition is -15.9% (inactive).

Turning to `COc1ccc2c(c1)CCc1c(C(=O)N3CCCC3)noc1-2`, the inhibition was -1.12% (inactive). As for `OC(COc1cccc(OCC(O)CN2CCCC2)c1)CN1CCCC1` (centres undefined), the inhibition is -2.18% (inactive). In the case of `O=C(NC1CCN(Cc2ccccc2)CC1)c1ccccc1F`, the inhibition was 1.69% (inactive). The figure for `CCCCCCC(=O)Nc1nc(C)c(-c2csc(Nc3cc(Cl)ccc3OC)n2)s1` is -2.77% (inactive); for `CC(Oc1ccc2ccccc2c1)C(=O)NNC(=S)NC(=O)c1ccco1` (centres undefined) it is 43% (active); for `O=C(NCCc1ccccc1)/C(=C\c1ccc([N+](=O)[O-])cc1)NC(=O)c1ccccc1` it is 4.97% (inactive).

As for `CC(=O)NNc1cc(=O)c2c(=O)n(C)c(=O)n(C)c2[nH]1`, the inhibition is 9.45% (inactive). Turning to `Cc1ccccc1OCC(=O)Nc1ccc(N2CCN(C(=O)C(C)C)CC2)c(Cl)c1`, the inhibition is -4.22% (inactive). Consider `CCOc1cccc(C(=O)Nc2cccnc2)c1`, for which the inhibition is 31% (active). With `O=C(NC(Nc1nc2ccc([N+](=O)[O-])cc2s1)(C(F)(F)F)C(F)(F)F)c1ccccc1`, the inhibition is 102% (active). The figure for `O=C(Nc1cccc(Cl)c1)Nc1nnc(-c2ccccc2)o1` is -5.96% (inactive); for `O=C(Nc1ccc(Cl)cc1)c1cc2nc(C3CC3)cc(C(F)(F)F)n2n1` it is 12% (inactive); for `COC(=O)C(C(=O)Nc1cccc(C)n1)C1CCCCCC1` (centres undefined) it is -2.06% (inactive). For the compound `c1ccc(-c2[nH]ncc2-c2nc3ccccc3[nH]2)cc1`, the inhibition was 11% (inactive). Consider `Cc1nc2ccc(NC(=O)C(F)(F)F)cc2o1`, for which the inhibition is -13.7% (inactive). Then `CC(C)C(=O)OCC(=O)Nc1ccc2c(c1)CCC2`, with 7.4% (inactive); and `CCC(=O)NC(Nc1cc(C)ccn1)(C(F)(F)F)C(F)(F)F`, with 6.28% (inactive); and `CCOC(=O)c1cc2cc(C)ccc2[nH]1`, with 39.6% (active). As for `COc1cccc(-c2cc3nc4c(c(N5CCC6(CC5)OCCO6)n3n2)CCCC4)c1`, the inhibition was 45.5% (active).

Values taken from PubChem BioAssay AID739 (SRMLSC, 2007).
